The values that follow come from the supplement of paper PMC11172423.

A number with no mark means an inactive call.

Test [1] concerns Falciformispora senegalensis CBS197.79. The test is described as follows: growth relative to untreated control; higher = less inhibition, active = 20 or less. The procedure, abridged: (§1)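 Growth was expressed as metabolic activity relative to the untreated growth control, with both corrected using a blank of medium plus dye. Hyphal fragments of M. mycetomatis MM55 or F. senegalensis CBS197.79 were suspended to 68–72% transmission at 660 nm in colourless RPMI 1640 containing L-glutamine and MOPS. In 96-well plates they were exposed to compound at 100 or 25 µM for 7 days at 37 °C, and viability was read with MTS (2 h, 490 nm) or resazurin (600 nm).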

Test [2] has as its system Madurella mycetomatis MM55. The description is as above. The procedure, abridged: as §1

Take `CN(C)CCNC(=O)c1ccc(Nc2nccc(-c3ccc(Cl)c(Cl)c3)n2)cc1`: the growth in test [1] (25 µM) was 24.5%; in test [1] (100 µM), 43.3%; in test [2] (25 µM), 5.83% (active); in test [2] (100 µM), 4.93% (active).
The corresponding values for `Cc1cccnc1-c1noc(-c2ccccc2)n1` are 99.3%, 98%, 49.2% and 87.4%.
As for `CC1(C)CCC(CO)(NC(=O)c2cc3c(F)cc(F)cc3[nH]2)CC1`, the growth in test [1] (25 µM) was 93.1%; in test [1] (100 µM), 93.5%; in test [2] (25 µM) it was 28.6%; in test [2] (100 µM), 6.07% (active).
The corresponding values for `Cn1nc(-c2cccc(CNC3CCc4ccc(O)cc43)c2)c2cnc(NC3CCCC3)nc21` (stereo not drawn) are 18% (active), 21.3%, 5.13% (active) and 10.2% (active).
The corresponding values for `COc1ccc2nc3cc(Cl)ccc3c(Nc3cc(CN4CCCC4)c(O)c(CN4CCCC4)c3)c2n1` are 107%, 15% (active), 76.3% and 40%.
The corresponding values for `CC[C@H](NC(=O)c1cc2c(F)cccc2[nH]1)c1ccccc1` are 77.9%, 99%, 8.07% (active) and 5.18% (active).
For the compound `C[C@@H]1CCCN1CCc1cc2cc(-c3ccc(C#N)cc3)ccc2o1`, the growth in test [1] (25 µM) is 98.4%; in test [1] (100 µM), 17.8% (active); in test [2] (25 µM) it was 71.7%; in test [2] (100 µM), 4.57% (active).
The corresponding values for `C[C@@H]1CS/C(=N\NC(=O)C(=O)[C@@H](NC(=O)C2CCCCCC2)C2CCOCC2)N1C` are 95.5%, 98.8%, 88.8% and 93.2%.
The corresponding values for `CC(C)Oc1cccc(-c2ccc3nc(Nc4ncccc4N(C)C)cn3c2)n1` are 88.2%, 93.4%, 124% and 84.6%.
As to `Cc1nn(C)c(Oc2ccccc2)c1C=NOCc1ccc(C(=O)OC(C)(C)C)cc1`, the growth was 95% in test [1] (25 µM), 89% in test [1] (100 µM), 83.5% in test [2] (25 µM) and 102% in test [2] (100 µM).
The corresponding values for `CN(C)CCn1cnc2sc3c(c2c1=O)CCC(NCc1cccc(Cl)c1)C3` (stereo not drawn) are 94.3%, 21%, 36.1% and 5.28% (active).
`CCN(CC)Cc1ccccc1CNc1ccnc2ccsc12`: the growth in test [1] (25 µM) is 103%; in test [1] (100 µM), 28.1%; in test [2] (25 µM) it was 75.4%; in test [2] (100 µM) it was 5.38% (active).
The corresponding values for `O=C(Nc1cnc2ccccc2c1)c1ccccc1C(=O)c1ccc(F)cc1` are 88.2%, 95.5%, 92.9% and 91.8%.
The corresponding values for `OCCN1CCN(CCCN2c3ccccc3Sc3ccc(C(F)(F)F)cc32)CC1` are 1.11% (active), 8.28% (active), 3.76% (active) and 3.71% (active).
The corresponding values for `CS(=O)(=O)c1ccc(-c2cnn3c2NC(c2cccc(S(=O)(=O)C4CC4)c2)CC3)cc1` (stereo not drawn) are 72.5%, 88.1%, 97.1% and 82.5%.
For the compound `Cc1ccc(-c2noc(-c3ccccc3)n2)cc1`, the growth in test [1] (25 µM) is 90.2%; in test [1] (100 µM), 86.5%; in test [2] (25 µM) it was 43.1%; in test [2] (100 µM), 90.5%.
Regarding `Cc1nc2ccccc2n1Cc1ccc(Cl)cc1`, the growth in test [1] (25 µM) was 106%; in test [1] (100 µM), 76.5%; in test [2] (25 µM), 76.5%; in test [2] (100 µM), 5.04% (active).
As to `COc1cc2c3cc1Oc1c(OC)c(OC)cc4c1[C@@H](Cc1ccc(O)c(c1)Oc1ccc(cc1)C[C@@H]3N(C)CC2)N(C)CC4`, the growth in test [1] (25 µM) was 99.1%; in test [1] (100 µM), 12.6% (active); in test [2] (25 µM), 88.9%; in test [2] (100 µM), 5.99% (active).
The corresponding values for `CC[C@H](C)[C@H]1O[C@]2(C=C[C@@H]1C)C[C@@H]1C[C@@H](C/C=C(\C)[C@@H](O[C@H]3C[C@H](OC)[C@@H](O[C@H]4C[C@H](OC)[C@H](NC(C)=O)[C@H](C)O4)[C@H](C)O3)[C@@H](C)/C=C/C=C3\CO[C@@H]4[C@H](O)C(C)=C[C@@H](C(=O)O1)[C@]34O)O2` are 101%, 91.4%, 74.9% and 116%.
The corresponding values for `Cc1c[nH]c(-c2cccc(C(=O)NC3CCC(CCN4CCc5ccc(C#N)cc5CC4)CC3)c2)n1` (stereo not drawn) are 74.1%, 92.9%, 38.2% and 88.4%.
The corresponding values for `Cn1cnc2c(F)c(Nc3ccc(Br)cc3Cl)c(C(=O)NOCCO)cc21` are 96.9%, 103%, 110% and 86.3%.
As for `CCOc1ccc(Cc2nccc3cc(OCC)c(OCC)cc23)cc1OCC`, the growth was 108% in test [1] (25 µM), 105% in test [1] (100 µM), 80.9% in test [2] (25 µM) and 83% in test [2] (100 µM).
